HT1080 IDH1KD tx: qHTS for induction of synthetic lethality in tumor cells producing 2HG: qHTS for the HT-1080-IDH1KD cell line. HT-1080 IDH1 knockdown viability, ATP luminescence, 48 h. Potency, µM (doses to about 46.1 µM), without a hit: at the top dose activity, negative = toxicity, usual class: cytotoxic. 2% of 360,000 active. AID 686971, 2013;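 also: potency is read from the fitted curve at half-maximal effect; 0% = DMSO wells and -100% = cell-free medium wells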
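HT-1080-IDH1KD cells (IDH1 knocked down), 750/well in RPMI with 5% FBS, treated with compound 48 h at 37 degrees C. Viability by CellTiter-Glo luminescence, normalised to DMSO and no-cell wells; concentration-response curves classed.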
HT1080NT lethal: qHTS for induction of synthetic lethality in tumor cells producing 2HG: qHTS for the HT-1080-NT fibrosarcoma cell line | HT-1080-NT fibrosarcoma viability, CellTiter-Glo ATP luminescence, 48 h | Potency, µM (highest dose often 46.1 µM), without a hit: at the highest dose activity, negative = less viability, most hits filed as cytotoxic | 1.6% of 360,000 active | AID 686970, 2013;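 also: NT is the 2HG producing partner of a matched IDH1 knockdown line; potency is read from the fitted curve at half-maximal effect; 0% = DMSO-treated cells and -100% = media-only wells without cells; nearly all actives have a fitted effect of over 55% in size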
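Luminescent CellTiter-Glo readout after 48 hours of compound exposure at 37 degrees C defined viability of HT-1080-NT cells. Activity was normalized to DMSO wells and cell-free media wells; concentration-response curves were fitted and assigned curve classes.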
TDP1 cell CPT: qHTS for Inhibitors of human tyrosyl-DNA phosphodiesterase 1 (TDP1): qHTS in cells in presence of CPT. chicken DT40 Tdp1-/-;hTDP1 cells + 20 nM CPT, ATP luminescence, 48 h. Potency, µM (series often up to 46.2 µM), for the others: at the top dose activity change, negative = growth inhibition, actives largely listed as inhibitors. 12% of 420,000 active; also: potency is read from the fitted curve at half-maximal effect; nearly all actives have a fitted effect of over 55% in size
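Cell growth measured by CellTiter-Glo luminescence after a minimum 48 h, 37 C compound exposure with 20 nM CPT in Tdp1-knockout DT40 cells stably expressing hTDP1, seeded 400/well; qHTS titration format.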
IL1B secr inh: qHTS for Inhibitors of Inflammasome Signaling: IL-1-beta AlphaLISA Primary Screen; 4.7% of 360,000 active; activity change, % at 57.5 µM; THP-1 LPS/ATP IL-1B secretion, AlphaLISA, 16 h; stronger effect = lower value; in the data active = activity change below about -50%; inconclusive = mostly about -30% to -49%
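THP-1 cells pretreated 1 hr with compounds (up to 57.5 uM final), then stimulated with LPS (250 ng/mL final) plus ATP (1.25 mM final); secreted IL-1B measured by AlphaLISA after 16 hr, decreased signal indicating inhibition.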
TDP1 cell noCPT: qHTS for Inhibitors of human tyrosyl-DNA phosphodiesterase 1 (TDP1): qHTS in cells in absence of CPT; DT40 Tdp1-/- hTDP1 cells, no CPT, ATP luminescence, 48 h; 15% of 420,000 active; Potency, µM (highest dose often 46.2 µM), for the others: at the top dose activity change, negative = growth inhibition, hits mostly inhibitors; also: potency is read from the fitted curve at half-maximal effect; nearly all actives have a fitted effect of over 55% in size
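Camptothecin absent (DMSO only). Human TDP1-complemented DT40 knockout cells, 400 cells/well, 37 °C for minimum 48 hr; ATP measured via CellTiter-Glo, 30 min dark incubation, luminescence.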
ELG1 repair inh: qHTS screen for small molecules that inhibit ELG1-dependent DNA repair in human embryonic kidney (HEK293T) cells expressing luciferase-tagged ELG1 | AID 504467, 2011 | HEK293T ELG1-luciferase reporter, luminescence, 16 h; DNA damage induced by 5-fluorouridine | 2.3% of 330,000 active | Potency, µM (top dose mostly 46.1 µM), for the others: top-dose activity change, negative = inhibition, hits mostly inhibitors; also: potency is read from the fitted curve at half-maximal effect; nearly all actives have a fitted effect of over 55% in size
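HEK293T cells expressing luciferase-tagged ELG1 (2,000/well) received 5-Fluorouridine plus compound or DMSO for 16 hr at 37 °C. Luciferase was read by ONE-Glo luminescence after 30 min at room temperature.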
Numbers without * were called inactive; i = inactive; ? = inconclusive; · = no result shown; [ ] = dose if it differs, or a comment. In the library only some 19% were active in any assay of this set; here they are far more common. Unless noted, calls follow the shape of the dose curve; as a rule, active = well fitted curve in the direction sought with a large enough effect; inconclusive = small, poorly fitted or top-dose-only effect, or another doubt; inactive = no such curve, though single readings can be large; an effect the other way counts as inactive or inconclusive. Unless noted, % is scaled to controls: 0 for no effect and ±100 for the full control effect.

SMILES	HT1080 IDH1KD tx	HT1080NT lethal	TDP1 cell CPT	IL1B secr inh	TDP1 cell noCPT	ELG1 repair inh
O=C(c1ccccc1)n1c2ccccc2c(=O)n1-c1ccccc1CCl	-10.8%	-4.4%	?	-1.0	?	·
Cc1[nH]c2ccccc2c1/C=N/Nc1ccc([N+](=O)[O-])cc1S(=O)(=O)Nc1ccc(Cl)cc1	9.2%	0.8%	20.6µM*	1.4	14.6µM*	?
COc1cccc(-c2cccc(NC(=O)C3CCN(C4CCOCC4)CC3)c2)c1	-1.7%	0.5%	4.9%	-11.7	-3.1%	?
C[C@@H](C[C@H](N)C(=O)O)C(=O)O	·	·	-23.7%	·	-22.5%	·
COc1ccc(CNC(=O)C(c2ccco2)N(C(=O)c2snc(C(N)=O)c2N)c2cccc(OC)c2)cc1 (stereo unspecified)	?	-20.3%	7.0%	91.7	-10.6%	-10.0%
COc1ccc(S(=O)(=O)N/N=C(/C)c2ccncc2)c(OC)c1	1.2%	1.2%	?	?	9.5%	2.6%
Cc1onc(-c2ccccc2)c1C(=O)OCC(=O)N1CCN(c2ccccc2)CC1	3.2%	4.0%	-21.0%	-22.3	?	?
CCOc1ccc(NC(=S)N(CCN2CCOCC2)Cc2cc3cc4c(cc3[nH]c2=O)OCO4)cc1	6.4%	5.9%	?	-3.2	?	20.6µM*
N=c1sccn1CC(=O)NC(c1ccccc1)c1ccccc1	-23.4%	-0.9%	?	-52.0*	?	6.4%
CC(=O)Nc1ccc(CN2C(=O)C(Cc3ccccc3)ON=C2c2ncccc2C)cc1 (stereo unspecified)	0.7%	4.1%	?	14.9	?	·
O=C(CC(c1ccccc1)c1ccco1)Nc1nccs1 (stereo unspecified)	2.9%	2.0%	25.9µM*	6.7	14.6µM*	1.6%
COc1ccccc1/C=C/C=C(\C#N)C(=O)NC(C)c1ccccc1 (stereo unspecified)	?	?	-27.0%	-94.2*	20.6µM*	-17.4%
COc1ccc(N2C(=O)c3ccccc3NC(=O)C2C(=O)NCCc2ccccc2F)cc1 (stereo unspecified)	15.1%	4.8%	?	2.1	?	·
O=C(CN(Cc1ccco1)Cc1cccs1)N1CCN(S(=O)(=O)c2cccc(F)c2)CC1	-16.9%	-1.2%	23.1µM*	-24.3	18.4µM*	0.0%
CCOc1ccccc1NC(=O)COC(=O)c1cccc(-c2ccc(OC(C)=O)cc2)c1	-6.3%	-19.9%	?	i	25.9µM*	-9.9%
Cc1cc(C)cc(-n2ccn(CC(=O)Nc3cc(C)ccc3C)c(=O)c2=O)c1	·	·	-10.3%	·	-2.8%	·
CCC1CCCCN1C(=O)c1nn(-c2ccc(C)cc2)c(=O)c2c1c1ccccc1n2C (stereo unspecified)	·	·	-4.2%	·	-12.0%	·
O=C(Nc1ccsn1)c1ccc(Cl)cc1Cl	10.7%	25.1%	-17.4%	?	-3.1%	?
CCOc1ccc(NC(=O)C2CCN(c3nnc(-n4c(C)ccc4C)s3)CC2)cc1	·	·	23.1µM*	·	13µM*	·
CCCCN(CCCN)c1ccc(Br)cn1	2.3%	7.4%	?	·	?	·
Cc1[nH][nH]c(=O)c1C(c1c(C)[nH][nH]c1=O)c1cn(C)c2ccccc12	-0.9%	0.4%	-17.4%	·	?	0.5%
CCc1ccccc1NC(=O)C1COc2ccccc2C1 (stereo unspecified)	·	·	-18.6%	·	-19.8%	·
COc1ccc(N2CCN(C(=O)CNC(=O)Cc3ccccc3)CC2)cc1	-2.8%	0.4%	-2.9%	-4.3	1.2%	-5.8%
COc1cccc(C(=O)Nc2cccc(-c3nnc(-c4ccccc4)o3)c2)c1	-9.2%	-1.8%	?	104.4	18.4µM*	·
CC1(C(=O)NCc2ccccc2)CSCC(=O)N1CCOc1ccccc1 (stereo unspecified)	-6.9%	-11.8%	-26.1%	-10.8	-24.4%	·
SMILES	HT1080 IDH1KD tx	HT1080NT lethal	TDP1 cell CPT	IL1B secr inh	TDP1 cell noCPT	ELG1 repair inh
CCOC(=O)c1c(NC(=O)/C=C/C(=O)O)sc(C)c1-c1ccc(F)cc1	?	20.6µM*	?	-101.0*	?	10.2%
O=[N+]([O-])c1ccc(COc2cccc(CNc3ccc(F)cc3)c2)cc1	-6.3%	2.1%	25.9µM*	?	13µM*	12.6%
CCOc1ccc(NS(=O)(=O)c2cc(C(=O)N3CCCC3)ccc2Cl)cc1	-4.8%	-0.4%	-23.4%	12.3	-28.9%	-0.1%
COc1ccc2[nH]c(=O)c(CN(Cc3cccs3)Cc3nnnn3Cc3ccccc3)cc2c1	?	-12.7%	?	-26.1	?	?
O=C(Nc1ccncc1)c1ccccc1F	-0.9%	-10.8%	?	?	-25.5%	10.3µM*
CCCCSc1nnc2c(n1)OC(c1ccc(Br)s1)Nc1ccccc1-2 (stereo unspecified)	·	·	?	·	18.4µM*	·
COc1ccc(S(=O)(=O)N2CCOC2CNC(=O)C(=O)NCCCN2CCOCC2)cc1C (stereo unspecified)	2.9%	-3.2%	-28.4%	24.5	11.7%	-2.2%
COc1ccc(OC)c(CCNC(=O)c2cc3cccc4c3n2CC(C)S4)c1 (stereo unspecified)	·	·	5.8µM*	·	5.17µM*	·
COc1cc(=O)n2c(c1C(=O)NC(C)c1ccco1)CCN(C(=O)c1ccc(F)cc1Cl)CC2 (stereo unspecified)	·	·	-9.8%	·	0.1%	·
CCC(NC(=O)Cc1c(C)c2cc3c(cc2oc1=O)OC(C)(C)CC3)C(=O)O (stereo unspecified)	18.6%	18.2%	9.6%	0.2	10.9%	?
Cc1ccc(C(=O)N2CCOCC2)cc1[N+](=O)[O-]	14.8%	13.8%	-10.3%	24.9	-3.6%	-1.7%
